Test results from PubChem BioAssay AID686971 (National Center for Advancing Translational Sciences (NCATS), 2013).
About 7,500 (2.1%) of roughly 360,000 compounds were called active. Inconclusive results (about 8%) are left out. The list comes from a sample in which actives are over-represented; it also holds similar structures and randomly drawn compounds. Values without a mark were called inactive. The call rests on the fitted dose curve; in most records, active means well fitted cell-killing curve with a large enough effect; inconclusive means small, poorly fitted or top-dose-only effect, or effect the other way, or another doubt; inactive means no such curve, though single readings can be large or run the other way.

Test: qHTS for induction of synthetic lethality in tumor cells producing 2HG: qHTS for the HT-1080-IDH1KD cell line;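 on activity, negative = toxicity: 0% = DMSO wells and -100% = cell-free medium wells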
Conditions: HT-1080 IDH1 knockdown viability, ATP luminescence, 48 h; series mostly up to 46.1 µM; activity, negative = toxicity: at the top concentration
Method in brief: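 Knockdown cells (IDH1KD HT-1080) received compounds 2 h after plating at 750 cells/well and were kept 48 h at 37 °C in 5% FBS RPMI. A CellTiter-Glo luminescence read gave % activity for curve fitting.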
Potency means the concentration at half of the fitted maximal effect.

| SMILES | activity, negative = toxicity | Potency |
| --- | --- | --- |
| Cn1c(=O)c2cc(NC(=O)NCCc3cccs3)ccc2n1Cc1cccc(C(F)(F)F)c1 | -29% |  |
| C[C@H]1COc2cc(N3CCSCC3)ccc2S(=O)(=O)N1 | 10.8% |  |
| COc1ccccc1NC(=O)C(CC(=O)O)Cc1cc(C)cc(C)c1 (configuration not stated) | 0.14% |  |
| CCC(O)C1CCN(Cc2cn(-c3ccc(OC)cc3)nc2-c2cccc(F)c2)CC1 (configuration not stated) |  | 14.6 µM (active) |
| O=C(NN=Cc1ccc2c(c1)CCC2)c1ccccc1O | 5.14% |  |
| CCOC(=O)C1=CC[C@@H](c2ccccc2)N(S(=O)(=O)c2ccc(C)cc2)[C@H]1c1ccc(CC)cc1 | -7.6% |  |
| Cc1nn(-c2ccccc2)c(Cl)c1/C=N/NC(=O)c1nn(C)cc1[N+](=O)[O-] | -29.8% |  |
| CC1(Cc2ccccc2C#N)C(=O)Nc2ccc(-c3ccc4[nH]ccc4c3)cc21 (configuration not stated) |  | 1.64 µM (active) |
| Cc1ccc(Cc2c(-c3ccc(C)cc3)nc3c4ccccc4ccn23)cc1 | 3.09% |  |
| Cc1ccc(C(=O)Nc2ncccc2C)cc1S(=O)(=O)N1CCOCC1 | -0.0269% |  |
| O=C1c2ccccc2C(=O)N1CCC#Cc1ccc2cc(C3(O)CCCCC3)oc(=O)c2c1 | 12.8% |  |
| CCOc1ccc(OCc2ccc(C(=O)Nc3cccc(C)n3)o2)cc1 | 2.75% [at 9.24 µM] |  |
| CCC1OC(C2CC2)CC2=C1C(=O)OC(C)(C)O2 (configuration not stated) | 0.481% |  |
| Oc1ccccc1C=NC1CCCCC1N=Cc1ccccc1O (configuration not stated) | 2.75% |  |
| COc1ccc(CC(N)c2csc(NC(=O)Nc3ccc(C(C)C)cc3)n2)cc1 (configuration not stated) |  | 14.6 µM (active) |
| O=C(c1ccc2c(=O)n(Cc3ccco3)c(=S)[nH]c2c1)N1CCCC1 | 10.2% |  |
| CN(C)CCNC(=O)c1cccc(-c2cnc3c(NC=O)cc(-c4cccc(C(F)(F)F)c4)cn23)c1 |  | 18.4 µM (active) |
| C[C@H](CO)N1C[C@H](C)[C@H](CN(C)C(=O)Nc2ccc3c(c2)OCO3)Oc2ncc(Br)cc2C1=O | 8.51% |  |
| CC(=O)Nc1ccc2nc(NC(=O)CS(=O)(=O)c3ccc(F)cc3)sc2c1 | -0.314% |  |
| CCCCOC(=O)Nc1nccs1 | 5.67% |  |
| CSc1nnc(NC(=O)c2nc(S(=O)(=O)Cc3ccc(C)cc3)ncc2Cl)s1 |  | 6.51 µM (active) |
| COC(=O)c1ccc(NCc2cc(O)ccc2O)cc1 |  | 20.6 µM (active) |
| CCOc1cccc(-n2nnnc2-c2ccc(OC)cc2)c1 |  | 4.61 µM (active) |
| CC(C)c1cc(C(=O)NC2CCCCCC2)c2ccccc2n1 | -15.4% |  |
| Cc1cc2c(cc1C)N1C(=O)c3cc4ccccc4cc3NC(=O)C1C(=O)N2 (configuration not stated) | 1.1% |  |
| COc1ccc(NC(=O)c2sc(=O)n(Cc3ccc(S(=O)(=O)N(C)C)cc3)c2C)cc1 | -1.83% |  |

| SMILES | activity, negative = toxicity | Potency |
| --- | --- | --- |
| N=C1C(c2nc3ccccc3s2)=C(O)CN1NC(=O)c1ccc([N+](=O)[O-])cc1 |  | 20.6 µM (active) |
| CCCNC(=O)c1cc(C2CCCCN2S(=O)(=O)c2ccc(C#N)cc2)on1 (configuration not stated) | 14.6% |  |
| COCCCN1C(=O)C(CC(=O)NCc2cccs2)CC(C(=O)N2CCOCC2)=C1C (configuration not stated) | 1.42% |  |
| C[C@H]1CN([C@@H](C)CO)C(=O)CCCn2cc(nn2)CO[C@@H]1CN(C)S(=O)(=O)c1cccs1 | 13.1% |  |
| O=C(Nc1ccon1)c1nc[nH]c1C(=O)NCc1ccccc1 |  | 2.59 µM (active) |
| CCCC(=O)Nc1nc2ccc(NC(=O)c3c(F)c(F)c(OC)c(F)c3F)cc2s1 |  | 0.651 µM (active) |
| CCCCCCN1CCN(C2CN(Cc3cn(CCCCCC)nn3)S(=O)(=O)C2)CC1 (configuration not stated) | -24.1% |  |
| O=C(/C=C/NNC(=O)c1cccc(Br)c1)c1ccccc1 | -10.2% |  |
| COc1ccc(NC(=O)CNC(=O)Cc2ccccc2)cc1OC | -11.2% |  |
| CSc1nc2ccc(NC(=O)c3c(F)cccc3F)cc2s1 | -17.3% |  |
| Cc1ccc(-c2nn(-c3ccccc3)cc2C(=O)NCCCN2CCCC2=O)cc1 | 1.8% |  |
| Brc1ccc2ncnc(NCc3cccnc3)c2c1 | -15.5% |  |
| CCCCCCn1c(=O)n2n(c1=O)C[C@]1(OC(=O)NCc3ccc(OC)c(OC)c3)CN(S(=O)(=O)c3ccc(C)cc3)C[C@]1(O)C2 | -14.7% |  |
| O=C1/C(=C\c2cccnc2)CN(Cc2ccccc2)C/C1=C\c1cccnc1 |  | 1.84 µM (active) |
| CCOC(=O)c1cnn2c(SC)ncnc12 | 0.362% |  |
| CCCNC(=O)C1(C)CCN(C(=O)c2cc(F)ccc2C)C1 (configuration not stated) | 28.1% |  |
| COC(=O)[C@@]12C[C@@H](CC(=O)N3CCCCC3)C(=O)N(Cc3ccc4c(c3)OCO4)C1=CCC(C)(C)C2 | -23.6% |  |
| Cc1cccc(-n2cc(CN3CCN(C(=O)c4ncn[nH]4)CC3)c(-c3cccc(F)c3)n2)c1 | 5.17% |  |
| Cc1ccc(-c2nc(-c3ccncc3)no2)c(C)c1 | 1.59% |  |
| CCN(CC)C(=O)C1=C(C)N(Cc2ccc(OC)cc2)C(=O)C(CC(=O)NCc2ccco2)C1 (configuration not stated) | -4.38% |  |
| COc1ccc(CN2CCC(C)(Oc3cccc(F)c3)C2)c2ccccc12 (configuration not stated) | -12.9% |  |
| Cn1nccc1NC(=O)Nc1ccc(OC(F)(F)F)cc1 | -2.7% |  |
| COc1ccc(OCCCC(=O)Oc2ccc(OC)cc2)cc1 | -2% |  |
| CC(C)c1ccc(CC(=O)N2CCC2(C)C(=O)NS(=O)(=O)c2ccc(C(C)(C)C)cc2)cc1 (configuration not stated) | 6.81% |  |
| CCOC(=O)[C@H]1Nc2ccc(Cl)cc2[C@@H]2[C@H]1C1CC(c3ccccc31)N2C(=O)OCc1ccccc1 (some centres not stated) | -15.7% |  |
| COc1ccc(/C=C/c2noc(-c3ccccc3OC(C)=O)n2)cc1 | 10.9% |  |
